# Test results from PubChem BioAssay.
# Values without a mark were called inactive. Calls of active or inactive are those of the source. Cut-off read from the data, not from the text of the source, unless noted: active = inhibition above about 25%; inactive = the rest.
# Experiments:
# [1] = molecular target: Nuclear receptor coactivator 1 (Homo sapiens) (UniProt Q15788); assay: SRC1 coactivator transcriptional activity inhibitors, confirmation, cell-based, luminescence, quadruplicate (AID 588820;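 active = mean inhibition above 46.68%, the untreated control wells mean plus 3 SD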;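 note: 0% = DMSO wells and 100% = gossypol 36 µM treated wells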); details: HEK293 GAL4-SRC1 luciferase reporter, at 3.6 µM, stronger effect = higher value
# Sequence of Nuclear receptor coactivator 1 (Homo sapiens) (Q15788 whole entry, looked up, the tested form may be a part): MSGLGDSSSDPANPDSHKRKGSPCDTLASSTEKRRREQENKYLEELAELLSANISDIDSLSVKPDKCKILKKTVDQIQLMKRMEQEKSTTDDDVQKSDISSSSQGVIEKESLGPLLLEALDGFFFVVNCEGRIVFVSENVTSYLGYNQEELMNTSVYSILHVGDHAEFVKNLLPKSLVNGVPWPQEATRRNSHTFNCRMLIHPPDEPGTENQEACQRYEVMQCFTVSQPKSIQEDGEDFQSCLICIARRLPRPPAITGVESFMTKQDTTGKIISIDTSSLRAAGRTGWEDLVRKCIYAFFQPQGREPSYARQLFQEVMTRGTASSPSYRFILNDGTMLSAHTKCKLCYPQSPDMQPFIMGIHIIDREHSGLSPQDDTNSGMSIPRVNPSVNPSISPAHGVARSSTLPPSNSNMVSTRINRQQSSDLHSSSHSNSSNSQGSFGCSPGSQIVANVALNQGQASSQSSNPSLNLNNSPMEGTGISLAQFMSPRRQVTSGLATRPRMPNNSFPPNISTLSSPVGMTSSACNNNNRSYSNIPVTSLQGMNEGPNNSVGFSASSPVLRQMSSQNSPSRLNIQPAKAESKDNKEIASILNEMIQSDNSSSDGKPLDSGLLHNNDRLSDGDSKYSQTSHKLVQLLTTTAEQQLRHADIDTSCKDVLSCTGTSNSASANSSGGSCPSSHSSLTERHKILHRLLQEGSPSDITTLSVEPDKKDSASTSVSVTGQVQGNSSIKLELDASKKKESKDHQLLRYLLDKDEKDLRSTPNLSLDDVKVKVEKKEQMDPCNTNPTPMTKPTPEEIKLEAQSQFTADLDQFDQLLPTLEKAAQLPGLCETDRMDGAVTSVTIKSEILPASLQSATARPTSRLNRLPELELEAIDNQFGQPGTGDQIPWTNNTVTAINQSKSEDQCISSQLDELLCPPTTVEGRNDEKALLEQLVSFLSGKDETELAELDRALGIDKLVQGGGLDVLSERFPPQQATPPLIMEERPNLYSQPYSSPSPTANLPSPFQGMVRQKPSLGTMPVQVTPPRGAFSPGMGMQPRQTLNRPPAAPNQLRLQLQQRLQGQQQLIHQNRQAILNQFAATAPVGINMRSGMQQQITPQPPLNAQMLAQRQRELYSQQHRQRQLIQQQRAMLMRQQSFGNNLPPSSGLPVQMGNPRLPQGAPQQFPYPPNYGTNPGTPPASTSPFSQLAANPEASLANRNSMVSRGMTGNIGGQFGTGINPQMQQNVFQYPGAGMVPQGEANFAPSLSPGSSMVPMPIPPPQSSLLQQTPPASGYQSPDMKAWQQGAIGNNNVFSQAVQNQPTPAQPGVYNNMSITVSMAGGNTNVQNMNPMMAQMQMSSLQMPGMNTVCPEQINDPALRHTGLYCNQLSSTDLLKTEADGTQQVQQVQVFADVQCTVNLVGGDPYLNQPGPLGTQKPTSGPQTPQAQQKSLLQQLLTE
# [2] = VP16 transactivation inhibitors, counter-screen for SRC1 inhibitor project, cell-based, luminescence, high throughput (AID 588824); details: cell-based VP16 transactivation luciferase luminescence; at 3.6 µM; stronger effect = higher value
SMILES,inhibition [1],inhibition [2]
COc1ccc(S(=O)(=O)N(C)c2ccc(C(=O)Nc3cccnc3)cc2)cc1OC,14.3%,17.4%
CC(Oc1ccccc1F)C(=O)NNC(=O)CC(C)c1ccccc1 (centres undefined),12.4%,2.31%
CN1CCc2c(OCc3ccc(F)cc3)cccc2C1=O,-8.74%,-7.17%
CCC(NC(=O)NC1CCCCC1)c1ccccc1 (centres undefined),-16%,-3.88%
CCCCCCN1C2=NCCCN2c2ccccc21,1.1%,10.4%
CCCn1ncc(/C=N/O)c1C,12.8%,25.9% (active)
CN1C(=O)C(O)(C2CCCCCC2=O)c2ccccc21 (centres undefined),-7.54%,-0.98%
Cc1cc(-c2ccc(F)cc2)n2ncc(-c3ccccc3)c2n1,-87.3%,-34.6%
Cc1oc(C(C)(C)C)cc1C(=O)N1CCN(c2ccc(C(F)(F)F)cn2)CC1,0.89%,15.2%
CCC(C)c1ccc(S(=O)(=O)Nc2cccnc2)cc1 (centres undefined),-9.79%,-4.32%
CC(=NCc1cccc(Cl)c1)c1nc(-c2ccco2)oc1O,4.53%,45% (active)
Cn1c(=O)c2[nH]c(Nc3ccccc3)nc2n(C)c1=O,-22.1%,0.08%
C=CCSc1nnc(-c2cc(C(C)(C)C)nn2Cc2ccc(F)cc2)n1C,1.92%,4.7%
C=C1C(=O)O[C@@]23[C@H]1CC[C@@H](C)[C@@H]2CC[C@@]1(C)O[C@@H]31,1.63%,7.69%
O=C(c1ccc(Cl)c(Cl)c1)N1CCN(c2ccccn2)CC1,-12.5%,7.01%
CCN(CC(=O)Nc1ccc(NC(C)=O)cc1)C(=O)Cc1ccc(S(=O)(=O)N2CCOCC2)s1,6.3%,8.19%
CN(C1CCCCC1)S(=O)(=O)c1ccc(NC(=O)C2CCCCC2)cc1,-0.79%,11%
CC(C)n1c(SCC(=O)Nc2nc3c(s2)CCCC3)nc2c1c(=O)n(C)c(=O)n2C,29.2%,23.6%
CN1CCN(c2ccc(CNS(=O)(=O)c3ccc(F)cc3Cl)cc2)CC1,-2.89%,-5.39%

SMILES,inhibition [1],inhibition [2]
CCNc1nc(NCC)n2c(SCC(=O)Nc3ccccc3C(F)(F)F)nnc2n1,-4.19%,-1.57%
O=C(CNC(=O)c1ccco1)Nc1ccncc1,-25.7%,-3.08%
COc1ccc2c(c1)c(C(C)=O)c(C)n2-c1ccccc1,13.5%,19.1%
COc1ccc(C2c3cc(OC)c(OC)cc3CCN2S(C)(=O)=O)cc1OC (centres undefined),9.85%,9.73%
N#Cc1c(N)nc2c(c1-c1ccc(F)cc1)CCC2,-6.03%,-10.2%
CC(=O)c1sc2nc(C)c3c(c2c1N)CCCC3,13.4%,3.88%
Cc1ccc(O)c(Nc2ncnc3ccc([N+](=O)[O-])cc23)c1,17.6%,23.6%
N#Cc1cc2ccncc2c2ccccc12,30.8%,16.7%
O=C(Nc1ccc(Cl)c([N+](=O)[O-])c1)C(Sc1ccccc1)c1ccccc1 (centres undefined),-8.15%,5.98%
O=C(Nc1nc(-c2ccc(F)c(F)c2)cs1)c1cnccn1,7.57%,-11.4%
Cn1c(/C=N/NC(=O)c2ccccc2Br)nc2ccccc21,4.29%,15.7%
CC(O)(c1ccccc1)c1nc(-c2cccc(C#N)c2)cs1 (centres undefined),-22.4%,-4.39%
N#Cc1c(-c2ccccc2)c(C#N)c2nc3ccccc3n2c1N,15.8%,17.8%
COc1ccc(C(=O)Nc2ccnn2C2CCN(C3CCC3)CC2)cc1,-28.9%,-0.43%
OC(CN1CCN(c2cccc(Cl)c2)CC1)c1ccccc1 (centres undefined),-16.2%,-6.51%
Cc1sc2ncnc(N3CCN(C(=O)c4ccco4)CC3)c2c1C,-0.07%,7.79%
O=C(COc1ccc(S(=O)(=O)Nc2ccccc2)cc1)NCc1ccncc1,-7.07%,2.08%
Cc1ccc(-n2ccc(-c3nn(-c4ccccc4)ccc3=O)n2)cc1,6.13%,13.3%
